Assay outcomes from PubChem.
FLuc inh: Firefly luciferase inhibition profiling of diverse chemical library using quantitative high-throughput screening. Luciferin 4-monooxygenase (Photinus pyralis), P08659. purified P. pyralis luciferase, luminescence, biochemical. AID 1347043, 2019. hit rate 2.5% among 76,000. Potency, µM (titrated, usually from 115 µM), usual class: inhibitors; further: nearly all actives have a fitted effect of over 65% in size
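Purified 10nM P. pyralis luciferase with 10uM D-luciferin and 10uM ATP in 50mM Tris acetate pH 7.5, 10mM Mg acetate, 0.01% Tween-20, 0.05% BSA. qHTS titration; luminescence read by CCD imager.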
3T3 cytotox: Cytotoxic Profiling in NIH 3T3 Cell Line of Diverse Libraries Using Quantitative High-Throughput Screening; Potency, µM (top dose mostly 96.7 µM), for inactives: at the top dose activity change, negative = cytotoxicity, hits mostly inhibitors; hit rate 4.3% among 94,000; NIH 3T3 viability, CellTiter-Glo ATP luminescence, 48-72 h; AID 1345082, 2018; further: nearly all actives have a fitted effect of over 55% in size
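Cytotoxicity is measured as loss of cellular ATP: NIH 3T3 cells (400/well) are exposed to compound for 48 or 72 hr at 37 °C, then CellTiter-Glo luminescence is imaged after 10 min at room temperature.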
HEK293 tox: Cytotoxic Profiling in HEK 293 Cell Line of Diverse Libraries Using Quantitative High-Throughput Screening; Potency, µM (titrated, usually from 115 µM), for the others: at the top dose activity change, negative = cytotoxicity, usual class: inhibitors; hit rate 6.6% among 94,000; HEK 293 viability, ATP luminescence (CellTiter-Glo), 48-72 h; AID 1345083, 2018; further: nearly all actives have a fitted effect of over 60% in size
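HEK 293 cells seeded at 250 cells/well were exposed to compound for 48 or 72 hr at 37 degree Celsius. Viability taken as ATP content by CellTiter-Glo luminescence.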
hNpr1 antagonist: Natriuretic polypeptide receptor (hNpr1) antagonism - Primary qHTS; AID 1347048, 2019; HEK293 hNpr1 GloSensor cGMP, ANP-stimulated luminescence; Potency, µM (highest dose often 46.3 µM), for inactives: at the top dose activity change, negative = inhibition, most hits filed as inhibitors; hit rate 1.6% among 76,000; calls by dose curve; further: nearly all actives have a fitted effect of over 60% in size
Target sequence (P16066 whole entry, looked up): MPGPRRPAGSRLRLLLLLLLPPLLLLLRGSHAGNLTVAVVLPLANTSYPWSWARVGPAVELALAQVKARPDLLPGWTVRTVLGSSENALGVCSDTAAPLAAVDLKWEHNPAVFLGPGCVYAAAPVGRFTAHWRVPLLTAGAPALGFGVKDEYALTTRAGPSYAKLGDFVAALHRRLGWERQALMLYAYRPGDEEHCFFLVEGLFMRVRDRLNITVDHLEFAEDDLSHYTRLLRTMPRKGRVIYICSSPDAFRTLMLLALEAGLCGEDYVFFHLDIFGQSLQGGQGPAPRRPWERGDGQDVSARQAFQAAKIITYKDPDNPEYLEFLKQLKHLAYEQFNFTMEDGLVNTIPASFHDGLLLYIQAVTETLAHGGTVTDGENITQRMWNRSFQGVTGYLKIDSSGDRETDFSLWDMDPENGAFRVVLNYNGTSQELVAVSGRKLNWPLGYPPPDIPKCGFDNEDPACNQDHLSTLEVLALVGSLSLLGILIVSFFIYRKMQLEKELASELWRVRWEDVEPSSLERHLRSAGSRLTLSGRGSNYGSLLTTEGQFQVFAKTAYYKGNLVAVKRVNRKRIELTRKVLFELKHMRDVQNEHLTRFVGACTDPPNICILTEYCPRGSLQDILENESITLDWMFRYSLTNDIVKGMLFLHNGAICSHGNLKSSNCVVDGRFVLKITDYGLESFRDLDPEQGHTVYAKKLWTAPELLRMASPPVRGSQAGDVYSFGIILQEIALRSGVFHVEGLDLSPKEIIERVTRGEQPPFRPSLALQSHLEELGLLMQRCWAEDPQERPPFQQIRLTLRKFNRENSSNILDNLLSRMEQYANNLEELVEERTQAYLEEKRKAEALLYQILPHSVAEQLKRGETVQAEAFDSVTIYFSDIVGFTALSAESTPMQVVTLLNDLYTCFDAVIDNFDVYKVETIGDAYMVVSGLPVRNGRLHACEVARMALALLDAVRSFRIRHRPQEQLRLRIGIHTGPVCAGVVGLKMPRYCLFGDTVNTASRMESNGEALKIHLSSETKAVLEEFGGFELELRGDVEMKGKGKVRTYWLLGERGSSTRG
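Compound pre-incubated 30 min at room temperature on GloSensor-loaded HEK293 cells stably carrying hNpr1 and the pGS-40F cGMP biosensor. Stimulation uses hNppA at 0.1 nM final; luminescence is taken at baseline and 20 min post-agonist.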
GPT2 inh: Primary qHTS assay for inhibitors of Glutamate pyruvate transaminase 2 (GPT2) | Alanine aminotransferase 2 (Homo sapiens), Q8TD30 | Recombinant GPT2, coupled pyruvate oxidase/HRP Amplex Red fluorescence | Potency, µM (series often up to 57.7 µM), inactives show at the highest dose activity change, negative = inhibition, hits mostly inhibitors | hit rate 0.25% among 100,000 | AID 1671188, 2021; further: nearly all actives have a fitted effect of over 60% in size
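Fluorescence of coupled pyruvate oxidase/HRP/Amplex Red system (50uM Amplex, 30 min, dark) reports pyruvate formed by GPT2. Enzyme reaction: 10ng/uL GPT2, 2mM L-alanine, 250uM a-KG, 30 min room temperature, pH 7.5; 50uM AOA control.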
The depositor's hits bear a star; i = inactive; ? = inconclusive; · = not tested or not shown; [ ] = dose if it differs, or a comment. A selection: hits, their analogues and other compounds. The true share with any hit is near 10%. Unless noted, the call rests on the fitted dose curve; in most records, active means well fitted curve in the direction sought with a large enough effect; inconclusive means small, poorly fitted or top-dose-only effect, or another doubt; inactive means no such curve, though single readings can be large; an effect the other way counts as inactive or inconclusive. On the % scale 0 is the no-effect control and ±100 the full control effect; potency means the concentration at half of the fitted maximal effect.

SMILES | FLuc inh | 3T3 cytotox | HEK293 tox | hNpr1 antagonist | GPT2 inh
COc1ccc(-c2ccc3ncc(Nc4ccncc4)n3n2)cn1 | i | ? | 100µM* | -2.9%[70.6 µM] | -14.1%[88.5 µM]
Cc1ccc(C(=O)NC2CCN(Cc3cccc(-c4ccc(F)c(F)c4)c3)CC2)cc1 | · | 35.5µM* | ? | · | i
O=C(NC1CCCCCC1)c1ccc(Cn2ccn3nc4c(c3c2=O)CCCC4)cc1 | i | ? | ? | -16.6% | -9.6%
CCCCCC(=O)Nc1ccc([C@H]2OCC(=O)N(Cc3nccn3C)[C@@H]2CO)cc1 | 70.8µM* | -18.1%[174 µM] | -14.9%[172 µM] | 9.5%[70.6 µM] | -17.0%[88.5 µM]
CCOc1cc(=O)n2c(c1C(=O)Nc1ccc3c(c1)OCCO3)CCCCC2 | 39.8µM* | -3.1% | -24.1% | -19.2% | 3.8%
COC(=O)c1ccc2nc(C[C@@H]3C[C@@H](C(C)C)[C@H](CNC(=O)C(C)C)C=C3C)[nH]c2c1 | i | ? | ? | -0.1%[70.6 µM] | -9.2%[88.5 µM]
Cc1ccc(CN2CCCC(c3nn(-c4ccc(Cl)cc4)c(=O)[nH]3)C2)cc1 (stereo not given) | i | ? | 35.5µM* | -26.0% | i
CN(C)c1ccc(-c2noc([C@@H]3CCCN3Cc3nc4ccccc4n3C)n2)cn1 | i | ? | 112µM* | 2.2%[70.6 µM] | i
CCc1ccccc1CN1CCCC2(Cc3ccccc3CNC2=O)C1 (stereo not given) | · | ? | ? | · | i
O=C1CC2(CCN(Cc3ccc(C(F)(F)F)cc3)CC2)Oc2ccccc2N1 | i | ? | 44.7µM* | -26.6% | i
COCC(=O)NC1CCN(Cc2ccc(-c3ccsc3)cc2)C1 (stereo not given) | · | ? | ? | · | i
CC(=O)N1Cc2ccccc2CC2(CCCN(CCc3ccc(C)cc3)C2)C1 (stereo not given) | · | -10.6% | ? | · | i
Clc1cc(Cl)cc(NC2CNC2)c1 | · | 56.2µM* | 63.1µM* | · | -10.1%[88.5 µM]
N#Cc1ccc(C(=O)Nc2ccc([C@H]3OCC(=O)N(C4CCOCC4)[C@@H]3CO)cc2)cc1 | i | 0.6% | -4.3% | 0.0% | 3.8%
CC(C)(C(=O)N1CCc2[nH]nc(-c3ccc(F)c(F)c3)c2C1)n1cccc1 | i | ? | ? | -22.5% | 3.2%
O=C(NC1CCN(C(=O)N2CC3CC(C2)[C@H]2CCCC(=O)N2C3)CC1)c1n[nH]c(=O)c2ccccc12 (stereo not given in full) | i | i | -3.4% | -1.6% | i
O=C(Nc1ccccc1C(F)(F)F)N1CCC(N(C(=O)C2CC2)C2CCOCC2)CC1 | · | -10.4% | i | · | i
Cc1cccc(OC[C@H]2C[C@@H](NCc3cccc4c3OCO4)[C@H](O)[C@@H]2O)n1 | i | -20.7% | -4.8% | -3.8% | -8.0%
O=C(Nc1nc2ccccc2s1)C1CC(=O)N(c2n[nH]c3cccc(F)c23)C1 (stereo not given) | i | 25.1µM* | 12.6µM* | -15.4% | 3.8%
COc1ccc(NC(=O)CCc2ccnc(N3CCCC3)c2)c(OC)c1 | i | -23.8% | -15.7% | -4.7% | i
O=C(NCC1CN(C(=O)Cc2cccc(OC(F)(F)F)c2)CC12CN(c1ccccc1)C2)c1ccccc1 (stereo not given) | i | ? | ? | -0.5% | -23.7%
Cc1ccc(-n2c(C3CCN(C(=O)Cc4ccc(Cl)cc4)CC3)n[nH]c2=O)cc1 | i | 44.7µM* | -1.3% | 0.2% | 0.1%
Cc1ccccc1CC(=O)N1CCC2(CC1)CC(O)CCO2 (stereo not given) | · | 0.3% | i | · | 1.1%
O=C(Nc1ccccc1)c1ccc(-c2cccc3c2CCNC3)o1 | i | 44.7µM* | ? | -23.9% | -15.6%
CCN1CCN(Cc2cc(C)cc(CN(C)Cc3ncc(C)[nH]3)c2C)CC1 | 39.8µM* | -25.9% | ? | -1.8% | i
